Assay results from PubChem BioAssay (NCI).
Values joined by “and” are separate entries in the source; they are usually repeats but may differ in a detail not shown here. Identical values can stand only once. This is part of a sample that, as a whole, favours compounds with a hit. Of some 83,000 tested, about 20% had one in any assay.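 Cell lines were cultured in 96-well plates, exposed to a single compound concentration, and assessed for percent growth 48 hours later.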 Active and inactive are the calls of the source. The calls were made as follows: active = growth percent below 10; inactive = the rest.

Each compound was assayed on NCI-H522 lung (assay: NCI-60 one-dose screen, 48 h (100 = growth as untreated, 0 = no growth, -100 = all killed)). Details: 10 µM unless noted.

Question: For COc1ccc(CCl)c(C)c1OC, which growth is on record?
Answer: The growth was 99.8% (inactive).

Question: Which growth does the source give for Nc1c(S(=O)(=O)O)cc(Br)c2c1C(=O)c1ccccc1C2=O here?
Answer: Its growth is 83% (inactive).

Question: CC1CC(O)CC(C)(C)C1.CC1CC(O)CC(C)(C)C1.CC1CC(O)CC(C)(C)C1.CC1CC(O)CC(C)(C)C1.[Ti] (centres undefined) was tested. Which growth did it give?
Answer: The growth was 112% (inactive).

Question: For CC(=O)Oc1ccc(C(c2ccc(OC(C)=O)cc2)c2ccccn2)cc1, which growth is on record?
Answer: The growth was 91.4% (inactive) and 72.6% (inactive).

Question: With CC(C)=NOC(C)C(=O)O (centres undefined) as the compound, how does the growth read?
Answer: Its growth is 111% (inactive).

Question: CCNCc1ccccc1 was tested. Which growth did it give?
Answer: Its growth is 102% (inactive).

Question: How did the growth turn out when Oc1cccnc1CN1CCOCC1 was run?
Answer: The growth was 93.8% (inactive) and 120% (inactive).

Question: For O=C1C2=C(Nc3cc(Cl)ccc3N2)OC1c1c[nH]c2ccc(COc3ccccc3)cc12 (centres undefined), which growth is on record?
Answer: Its growth is 54.8% (inactive).

Question: With CCOC(=O)C1=C(C)NC(C)=C(C(=O)OCC)C1 as the compound, how does the growth read?
Answer: Its growth is 104% (inactive) and 106% (inactive).

Question: How did the growth turn out when CC(C)(C)C1CCC(=NO)CC1 (centres undefined) was run?
Answer: Its growth is 92.5% (inactive).

Question: Which growth does the source give for O=C1c2ccccc2CN1c1ccccc1 here?
Answer: The growth was 74.7% (inactive).

Question: With COc1cc2oc3cc(=O)cc4oc(-c5ccccc5)cc(c2c2c1CCC(c1ccccc1)O2)c43 (centres undefined) as the compound, how does the growth read?
Answer: Its growth is 86.6% (inactive).

Question: For CCOC(=O)c1ccc(N2C(=O)C(Cl)(c3ccccc3)C2c2ccco2)cc1 (centres undefined), which growth is on record?
Answer: The growth was 34.2% (inactive).

Question: Which growth does the source give for Cc1cc(NC(=O)NC(=O)c2ccccc2N(C)C)ccc1Oc1ncc(Br)cn1 here?
Answer: The growth was -22.2% (active) and 15.1% (inactive).

Question: With CCc1ccc(OC(=O)CCl)cc1 as the compound, how does the growth read?
Answer: Its growth is 102% (inactive).

Question: For CCNC1=CC(=O)c2ncccc2C1=O, which growth is on record?
Answer: Its growth is -46.3% (active).

Question: O=C(O)Cc1cc(=O)[nH]n(-c2ccccc2)c1=O was tested. Which growth did it give?
Answer: The growth was 95.4% (inactive).

These compounds were tested on A549/ATCC NSCLC in the same assay as above. Details: 10 µM.

Question: With O=c1ccn2c(n1)OC1CC2OC1COC(c1ccccc1)(c1ccccc1)c1ccccc1 (centres undefined) as the compound, how does the growth read?
Answer: The growth was 93.5% (inactive).

Question: With CS/C(=C\c1ccc(C(=O)c2ccc(C)cc2)n1C)S(C)=O (centres undefined) as the compound, how does the growth read?
Answer: Its growth is 85.1% (inactive).

Question: S=c1nc[nH]c2nc[nH]c12 was tested. Which growth did it give?
Answer: The growth was 84.8% (inactive).

Same assay, conditions: 10 µM unless noted

Question: How did the growth turn out when Cc1c(Cl)cc(Cl)c(N)c1Cl was run?
Answer: The growth was 107% (inactive).

Question: With Oc1ccc(O)c(-c2ccccc2)c1 as the compound, how does the growth read?
Answer: Its growth is 66.1% (inactive).

Question: CCOCCC(=O)O was tested. Which growth did it give?
Answer: Its growth is 115% (inactive).

Question: For CCOC(=O)NC(N)=O, which growth is on record?
Answer: Its growth is 104% (inactive) and 107% (inactive).

Question: How did the growth turn out when CCCCC/C(C)=N\NC(N)=S was run?
Answer: The growth was 78.4% (inactive).

Question: For COc1cc2c(cc1O)C(=O)CCCC2, which growth is on record?
Answer: Its growth is 110% (inactive).

Question: For O=C1C=CC[C@H](/C=C/c2ccccc2)O1, which growth is on record?
Answer: Its growth is 12.2% (inactive) and 7.95% (active).

Question: For NC1=NC(c2ccccc2)N=C(Nc2ccccc2)N1 (centres undefined), which growth is on record?
Answer: The growth was 94.1% (inactive) and 106% (inactive).

Question: With CSc1nc(N)c(N)c(N)n1 as the compound, how does the growth read?
Answer: Its growth is 95.1% (inactive).

Question: For CCN(C)c1ccccc1, which growth is on record?
Answer: The growth was 105% (inactive).

Question: Cc1cnc(N)s1 was tested. Which growth did it give?
Answer: The growth was 69% (inactive).

Question: COC(=O)c1nc(=S)[nH]c(C(=O)OC)c1C(=O)c1ccccc1 was tested. Which growth did it give?
Answer: The growth was 112% (inactive).

Question: With CC(=O)c1cc2ccccc2o1 as the compound, how does the growth read?
Answer: The growth was 104% (inactive).

Question: With OCCCc1ccccc1 as the compound, how does the growth read?
Answer: The growth was 99.8% (inactive).

Question: Which growth does the source give for CCC/C(=N/NC(N)=O)c1ccco1 here?
Answer: Its growth is 93.4% (inactive).

Question: How did the growth turn out when O=C1C(=O)c2ccccc2C(O)=C1CC=C(Cl)Cl was run?
Answer: Its growth is 56% (inactive) and 44.5% (inactive).

Question: Which growth does the source give for CCC(=O)Oc1ccc(OCc2ccccc2)cc1 here?
Answer: The growth was 99.7% (inactive) and 102% (inactive).

Question: For O=C(OCc1ccccc1)c1ccccc1, which growth is on record?
Answer: The growth was 95.3% (inactive) and 86.6% (inactive).

Question: How did the growth turn out when COc1ccc(CCl)c(C)c1OC was run?
Answer: The growth was 102% (inactive).

Question: How did the growth turn out when Nc1c(S(=O)(=O)O)cc(Br)c2c1C(=O)c1ccccc1C2=O was run?
Answer: Its growth is 104% (inactive).

Question: Which growth does the source give for CC1CC(O)CC(C)(C)C1.CC1CC(O)CC(C)(C)C1.CC1CC(O)CC(C)(C)C1.CC1CC(O)CC(C)(C)C1.[Ti] (centres undefined) here?
Answer: Its growth is 92.6% (inactive).

Question: With CC(=O)Oc1ccc(C(c2ccc(OC(C)=O)cc2)c2ccccn2)cc1 as the compound, how does the growth read?
Answer: The growth was 87% (inactive) and 13.8% (inactive).

Question: Which growth does the source give for CC(C)=NOC(C)C(=O)O (centres undefined) here?
Answer: Its growth is 98.8% (inactive).

Question: With CCNCc1ccccc1 as the compound, how does the growth read?
Answer: Its growth is 102% (inactive).

Question: Oc1cccnc1CN1CCOCC1 was tested. Which growth did it give?
Answer: The growth was 102% (inactive) and 96.5% (inactive).

Question: O=C1C2=C(Nc3cc(Cl)ccc3N2)OC1c1c[nH]c2ccc(COc3ccccc3)cc12 (centres undefined) was tested. Which growth did it give?
Answer: Its growth is 74.2% (inactive).

Question: CCOC(=O)C1=C(C)NC(C)=C(C(=O)OCC)C1 was tested. Which growth did it give?
Answer: Its growth is 104% (inactive) and 99% (inactive).

Question: For CC(C)(C)C1CCC(=NO)CC1 (centres undefined), which growth is on record?
Answer: The growth was 91.6% (inactive).

Question: O=C1c2ccccc2CN1c1ccccc1 was tested. Which growth did it give?
Answer: The growth was 91.4% (inactive).
